Screening data (PubChem)
CtBP-E1A blk – inhibitors of CtBP/E1A interaction | AlphaScreen GST-E1A/His-CtBP binding, 1536-well; active compounds read low | activity change, % (no concentration beside the values) | hit rate 0.49% among 340,000; in the data active = activity change below about -65%; inconclusive = mostly about -30% to -63%; note: % is set by controls: 0 for no effect and ±100 for the full control effect
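Homogeneous bead-based format: GST-tagged E1A captured on glutathione donor beads, His-tagged CtBP on nickel acceptor beads; compounds precede bead addition by 2 h at 37 °C.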
Six1-Eya2 inh – blocks human Six1 binding to Eya2. Q15475+O00167. AlphaScreen GST-Six1/His-Eya2 binding, biochemical; active compounds read low. activity change, % (concentration not given with the values). hit rate 0.56% among 360,000; in the data active = activity change below about -65%; inconclusive = mostly about -30% to -63%; note: % is set by controls: 0 for no effect and ±100 for the full control effect
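AlphaScreen with GST-Six1 and His-Eya2 (5X mix: 250 nM and 500 nM), glutathione donor and nickel acceptor beads; buffer 50 mM Tris pH 8.0, 300 mM NaCl, 1 mM TCEP; 1 h at 37 C in the dark.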
TrxR1 inh-1 – rat TrxR1 inhibition; Potency, µM (series often up to 114 µM), inactives show top-dose activity change, negative = inhibition, actives largely listed as inhibitors; hit rate 1% among 390,000; recombinant rTrxR1, NADPH fluorescence consumption, selenite substrate; AID 588453; note: potency is the fitted concentration of half-maximal effect; % is set by controls: 0 for no effect and ±100 for the full control effect; nearly all actives have a fitted effect of over 65% in size
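Rat TrxR1 (90 nM in the dispensed reagent) was pre-reduced with 400 uM NADPH for 5 min at room temperature, then incubated with compound for 15 min. After 400 uM selenite was added, NADPH fluorescence (Ex 340/Em 450 nm) was followed for 8 min.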
Eya2 inh – inhibitors of human Eya2 phosphatase activity; O00167; recombinant Eya2, OMFP fluorescence dephosphorylation (OMFP is methylfluorescein phosphate); Potency, µM (doses to about 76.9 µM), for inactives: at the top dose activity, negative = inhibition, usual class: inhibitors; hit rate 0.006% among 330,000; note: potency is the fitted concentration of half-maximal effect; % is set by controls: 0 for no effect and ±100 for the full control effect
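Eya2 protein (added as 0.2 uM solution) was preincubated with compound for 10 min at ambient temperature in 50 mM HEPES pH 7.5, 50 mM NaCl, 5 uM MgCl2, 0.05% BSA, 1 mM DTT. OMFP (added at 50 uM) then reacted 10 min; fluorescence read at 485/525 nm.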
TrxR1 substrate – substrates of rat thioredoxin reductase 1; AID 588456; O89049; purified TrxR1 substrate turnover, NADPH consumption readout; Potency, µM (doses to about 114 µM), inactives show at the highest dose activity change, negative = substrate turnover; hit rate 0.01% among 390,000; note: potency is the fitted concentration of half-maximal effect; % is set by controls: 0 for no effect and ±100 for the full control effect; nearly all actives have a fitted effect of over 50% in size
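Rat TrxR1, dispensed at 90 nM, was prereduced with 400 uM NADPH (final) for 5 min at ~22 deg C, then incubated with compound 15 min before 400 uM selenite. A first-read NADPH fluorescence drop versus no-compound background flagged substrates.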
GALK inh – blocks human galactokinase activity. Purified GALK, Kinase-Glo residual ATP luminescence. hit rate 0.007% among 270,000. Potency, µM (top dose mostly 57.5 µM), for inactives: at the top dose activity change, negative = inhibition, most hits filed as inhibitors; note: potency is the fitted concentration of half-maximal effect; % is set by controls: 0 for no effect and ±100 for the full control effect
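GALK at 5 nM final was combined with compound, 35 uM ATP and 100 uM galactose in HEPES pH8.0 with MgCl2 and DTT. The reaction ran one hour at room temperature before luminescent ATP detection.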
TRb SRC2 Alpha – confirmation of human TRb-SRC2 interaction inhibitors; hit rate 50% among 30; shares compounds with TrxR1 inh-1; AlphaScreen TRb LBD-SRC2 peptide binding, luminescence; Potency, µM; calls by dose curve
HepG2 tox – HepG2 cytotoxicity, 72 h ATP readout. hit rate 50% among 40. Potency, µM. HepG2 viability, ATP luminescence (CellTiter-Glo), 72 h. shares compounds with TrxR1 inh-1; calls by dose curve
AR-SRC2 inh – disrupts human androgen receptor binding to SRC2 peptide | 25 tested, under 10 active | shares compounds with TrxR1 inh-1 | AR-LBD Tx-SRC2-3 fluorescence polarization, 3 h | calls only; call rule not given here
PPARg-DRIP2 inh – selectivity of TRb-SRC2 inhibitors: human PPARgamma coactivator binding inhibition. PPARg LBD / Texas Red DRIP-2 peptide, fluorescence polarization, 3 h. shares compounds with TrxR1 inh-1. Potency, µM. AID 2449. 25 tested, under 10 active; calls by dose curve
VDR-SRC2 FP sel – VDR-SRC2 (human) interaction inhibition, selectivity; shares compounds with TrxR1 inh-1; VDR LBD/SRC2-3 peptide, fluorescence polarization, 3 h; Potency, µM; 25 tested, under 10 active; AID 2455; calls by dose curve
TRb-SRC2 FP Fluo – confirmation of human TRb-SRC2 interaction inhibitors | shares compounds with TrxR1 inh-1 | TRb LBD / fluorescein-SRC2 peptide, fluorescence polarization | Potency, µM | 20 tested, under 10 active; call rule not given here
GR counterassay – counter-screen for TrxR1 inhibitors: human glutathione reductase inhibition. purified GR, DTNB reduction absorbance 405 nm kinetic. 55 tested, under 10 active. activity change, negative = inhibition, % at 57.1 µM. shares compounds with TrxR1 inh-1
Target sequence (P00390 whole entry, looked up): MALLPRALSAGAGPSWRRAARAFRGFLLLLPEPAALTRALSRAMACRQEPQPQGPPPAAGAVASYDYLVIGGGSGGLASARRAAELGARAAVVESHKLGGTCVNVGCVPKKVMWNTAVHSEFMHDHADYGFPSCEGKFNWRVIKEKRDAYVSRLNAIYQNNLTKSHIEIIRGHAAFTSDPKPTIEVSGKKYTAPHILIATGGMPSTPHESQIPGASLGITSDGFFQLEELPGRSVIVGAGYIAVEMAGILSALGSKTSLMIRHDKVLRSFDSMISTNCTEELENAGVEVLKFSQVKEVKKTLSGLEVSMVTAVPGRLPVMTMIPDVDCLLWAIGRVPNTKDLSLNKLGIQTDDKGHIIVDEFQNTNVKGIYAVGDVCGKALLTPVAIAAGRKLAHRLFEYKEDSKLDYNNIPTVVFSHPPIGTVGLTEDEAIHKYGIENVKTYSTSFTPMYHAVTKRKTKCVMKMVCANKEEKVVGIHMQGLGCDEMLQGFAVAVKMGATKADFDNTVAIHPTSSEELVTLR
TrxR1 inh-2 – blocks rat thioredoxin reductase 1 in hit validation; hit rate 50% among 55; AID 652023; Potency, µM, most hits filed as inhibitors; recombinant TrxR1, NADPH fluorescence consumption, selenite substrate; shares compounds with TrxR1 inh-1
TrxR1 insulin MOA – TrxR1 inhibitors: insulin reduction mechanism-of-action test; shares compounds with TrxR1 inh-1; TrxR1 Trx-coupled insulin reduction, NADPH absorbance 340 nm; Potency, µM; hit rate 20% among 55; AID 652037;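 active = compounds with a measured potency under 100 micromolar; inconclusive = filed, but no rule given; inactive = potency at or above that, or unmeasurable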
TrxR1 inh-3 – inhibitors of rat thioredoxin reductase 1, DTNB reduction | Potency, µM | hit rate 90% among 55 | AID 652256 | shares compounds with TrxR1 inh-1 | purified TrxR1, DTNB reduction, A412;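 active = a half-inhibiting concentration could be measured and was below 100 µM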
Starred values were filed as active, the others as inactive; i = inactive; ? = inconclusive; nt = no result shown; [ ] = dose if it differs, or a comment. This is a sample that favours compounds with a hit; in the whole collection about 1.5% have one here. Unless noted, calls come from the whole dose curve; as a rule, active = well fitted curve in the direction sought with a large enough effect; inconclusive = small, poorly fitted or top-dose-only effect, or another doubt; inactive = no such curve, though single readings can be large; an effect the other way counts as inactive or inconclusive.

SMILES	CtBP-E1A blk	Six1-Eya2 inh	TrxR1 inh-1	Eya2 inh	TrxR1 substrate	GALK inh	GR counterassay	TrxR1 inh-2	TrxR1 insulin MOA	TrxR1 inh-3	others
COc1ccc(/C=C\c2onc(C)c2S(=O)(=O)N2CCC(C(=O)Nc3cccc(Cl)c3)CC2)cc1	nt	nt	-5%	nt	2%	nt	nt	nt	nt	nt
CC(=O)N1CCc2c(sc3c2c(=O)n(CCc2ccccc2)c(=O)n3CC(=O)Nc2ccc(C)c(F)c2)C1	nt	nt	22%	nt	-1%	nt	nt	nt	nt	nt
N#C/C(=C\c1ccco1)C(=O)NCc1ccccc1	nt	17	22%	5%	1%	-1%	nt	nt	nt	nt
Cc1nc2ccccc2c(=O)n1/N=C/c1cc(Br)ccc1O	-65*	?	-2%	6%	-3%	nt	nt	nt	nt	nt
COCCn1nnnc1C(c1ccc(O)c(OC)c1)N1CCc2ccccc2C1 (stereo not given)	4	-2	5.6µM*	24%	20%[57.1 µM]	-2%	0	4.7*	i	0.27µM*
COc1cc(/C=C2/C(=O)NN(c3cccc(F)c3)C2=O)ccc1OC(=O)c1ccco1	-16	-11	28µM*	3%	-9%	-7%	0	?	i	6.8µM*
O=C(O)c1ccc(C(=O)C(=O)c2ccccc2)cc1	2	-1	8%	2%	2%	-1%	nt	nt	nt	nt
COc1cc(C(c2nnnn2C(C)(C)C)N2CCN(c3nc4ccccc4s3)CC2)ccc1O (stereo not given)	5	-2	13µM*	6%	10%[57.1 µM]	2%	-3	?	i	0.16µM*
C=CC(=O)N1C/C(=C/c2ccccc2)C(=O)/C(=C\c2ccccc2)C1	-23	-7	4µM*	nt	3%[11.4 µM]	nt	nt	nt	nt	nt
CS(=O)(=O)c1ccc(C(=O)OCC(=O)N2CCOCC2)cc1[N+](=O)[O-]	nt	nt	nt	nt	nt	nt	nt	nt	nt	nt	HepG2 tox=i
Cc1ccc(Nc2c(-c3ccc(C)o3)nc3cnccn23)cc1	2	3	4µM*	2%	13%[57.1 µM]	2%	-12	?	i	2µM*
Cc1ccc(NC(=O)CCN2C(=O)c3ccccc3Sc3ncccc32)cc1	-1	3	11µM*	-10%	-10%	2%	0	9.5*	i	i
c1ccc(-c2noc(-c3ccco3)n2)nc1	-5	-6	-4%	11%	-2%	3%	nt	nt	nt	nt
CCC(=O)N(CCC(c1ccco1)C(C)C)Cc1ccccc1 (stereo not given)	1	-13	7%[57.1 µM]	-2%	-4%[57.1 µM]	-1%	nt	nt	nt	nt
NC(=O)c1ccc(Nc2nc(C(N)COCc3ccccc3)cs2)cc1 (stereo not given)	-23	-24	nt	nt	nt	nt	nt	nt	nt	nt
C/C=C\C=C\C(=O)Nc1cccc(C2=NOC3(C2)C[C@@H](C(N)=O)N(C(=O)C(c2ccccc2)c2ccccc2)C3)c1 (stereo not given in full)	nt	-12	13µM*	0%	-3%	4%	nt	nt	i	i
CCCCCCCCCCCCCCCCCCOC[C@H](COP(=O)([O-])OCC[N+](C)(C)C)OC	nt	nt	-2%[57.1 µM]	25µM*	?	nt	nt	nt	nt	nt
O=c1oc2ccccc2c(N2CCCC2)c1CN1CCCC1	5	0	?	-5%	-7%	0%	nt	nt	nt	nt
O=C1C=CC(=O)N1CCCCCCN1C(=O)C=CC1=O	-13	-15	0.71µM*	-16%	6%	0%	nt	nt	nt	nt
CCN1C(Nc2ccccc2)=NC[C@@H]1Cc1ccccc1	8	0	16µM*	8%	5%	nt	-11	?	i	0.87µM*
COc1ccc(OC)c(CCNC(=O)C(C)n2c(C)c3cnn(-c4ccccc4)c(=O)c3c2C)c1 (stereo not given)	nt	nt	4%	nt	-3%	nt	nt	nt	nt	nt
CS(=O)(=O)c1ccc(C(=O)OCC(=O)N2CC(=O)Nc3ccccc32)cc1[N+](=O)[O-]	nt	nt	2.8µM*	nt	0%	nt	nt	nt	nt	nt	TRb SRC2 Alpha=10µM*;HepG2 tox=16µM*;AR-SRC2 inh=i;PPARg-DRIP2 inh=15µM*;VDR-SRC2 FP sel=64µM*;TRb-SRC2 FP Fluo=2.8µM*
Cc1c(CNC(C)CCc2ccccc2)c(C(=O)O)c(C)n1Cc1ccc(F)cc1Cl (stereo not given)	nt	nt	8%	nt	3%	nt	nt	nt	nt	nt
O=C1CC(c2ccccc2)n2nc(NC(=O)c3ccccc3)nc2N1 (stereo not given)	2	-1	4%	-11%	6%	4%	nt	nt	nt	nt
Cc1c(NC(=S)N/N=C/c2ccc(Br)cc2)c(=O)n(-c2ccccc2)n1C	2	-2	1%[57.1 µM]	-26%	1%[57.1 µM]	nt	nt	nt	nt	nt
CS(=O)(=O)c1ccc(C(=O)OCC(=O)N2Cc3ccccc3C2)cc1[N+](=O)[O-]	nt	nt	nt	nt	nt	nt	nt	nt	nt	nt	HepG2 tox=20µM*
CC(C)(C)c1cc(CN2CCN(CCO)CC2)cc(C(C)(C)C)c1O	3	7	7.9µM*	-6%	5%[57.1 µM]	-1%	0	?	i	1.3µM*
CCc1ccc(OCCCCn2c(CCNC(=O)C3CCCCC3)nc3ccccc32)cc1	nt	nt	-1%	nt	3%[0.0914 µM]	nt	nt	nt	nt	nt
